Measurements from PubChem BioAssay (NCATS).
Records with an inconclusive call do not appear. The source made the active and inactive calls. Calls come from the whole dose curve; as a rule, active = well fitted curve in the direction sought with a large enough effect; inconclusive = small, poorly fitted or top-dose-only effect, or another doubt; inactive = no such curve, though single readings can be large; an effect the other way counts as inactive or inconclusive.

assay: qHTS for Inhibitors of Plasmodium falciparum (DD2) proliferation (AID 504314);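 note: parasite DNA measured by SYBR Green fluorescence after red cell lysis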; details: P. falciparum Dd2 in erythrocytes, SYBR Green growth, 72 h; series mostly up to 1.12 µM
In short: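 Normalization used 0.29 uM artemisinin as full inhibition and DMSO as baseline. Parasitized erythrocytes were exposed to compounds for 72 h (37C, 5% CO2), then lysed with saponin/Triton buffer containing SYBR Green I.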

Potency, inactive:
CC#CCN1c2ccccc2[C@]23C[C@@H](C(=O)OC)N(C(=O)c4ccc(Br)cc4)C2=NC(C(=O)OC)=C(C(=O)OC)[C@H]13
CCCCc1nc2c(c3c1C[C@H](C)OC3)CN(S(=O)(=O)c1ccc3c(c1)OCCN3C)CC2
COC(=O)[C@H]1[C@H](CCc2ccccc2)NC(=O)N(Cc2ccccc2)[C@@H]1C
CCOC(=O)CN1C(=O)N[C@@H](c2ccccc2)[C@@H](C(=O)OC)[C@H]1C
COC/C=C/C1=CC2=CC(=O)C(C)(OC(=O)c3cnc4ccccc4n3)C(=O)C2=CN1Cc1ccco1 (stereo not given)

assay: qHTS for Inhibitors of Plasmodium falciparum (GB4) proliferation (AID 504315); note: nearly all actives have a fitted effect of over 50% in size; details: P. falciparum GB4 in erythrocytes, SYBR Green DNA, 72 h; series mostly up to 6.7 µM
In short: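 Parasite growth measured as SYBR Green DNA fluorescence (ex 485, em 535 nm) after overnight lysis following 72 h culture at 37 °C, 0.3% parasitemia, 2.5% hematocrit. Values normalized against DMSO and 0.29 uM artemisinin controls, with plate-stack correction.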

Potency, inactive:
COC(=O)C1=C(C)N(Cc2ccco2)C(=O)N[C@@H]1c1ccco1
COc1cccc([C@@H]2Oc3ccc(Br)cc3C(=O)[C@@H]2OC(=O)Nc2cc(OC)c(OC)c(OC)c2)c1
CCN1C(=O)[C@@H]2[C@H]3[C@H](O)[C@H](O)CC(=NO[C@@H](C)c4cc(-c5c(C)cc(C)cc5C)no4)[C@@H]3CC[C@H]2C1=O
COC(=O)C1(C(=O)OC)CC(CO)C(=O)[C@@H]1c1ccccc1 (stereo not given in full)
COC/C=C/C1=CC2=CC(=O)C(C)(OC(=O)c3cnc4ccccc4n3)C(=O)C2=CN1C1CCCC1 (stereo not given)
COC(=O)C1=C(C(=O)OC)[C@@H]2Nc3ccccc3[C@@]23C[C@@H](C(=O)OC)N(C(=O)c2ccc(Br)cc2)C3=N1
CCCCc1nc2c(c3c1C[C@H](C)OC3)CN(C(=O)Cc1cccc(OC)c1)CC2
CCCCC1=CC2=C(c3ccco3)C(=O)C(C)(OC(=O)c3ccc(OC)cc3)C(=O)C2=CN1CCc1c[nH]c2ccccc12 (stereo not given)
C[C@@H]1C[C@](C)(C(=O)c2ccc3ccccc3c2)C=C1c1ccc2ccccc2c1
CCN1C(=O)N(C)[C@@H](c2ccccc2)C(C(=O)OC)=C1C
COc1ccc2c(c1)O[C@@H](c1cccc(C(F)(F)F)c1)[C@H](OC(=O)N[C@H]1CCCc3ccccc31)C2=O
COC(=O)CCC(=O)OC1(C)C(=O)C2=CN(CCCCO)C(c3ccc(OC)cc3)=CC2=C(Br)C1=O (stereo not given)
CCN1C(=O)N[C@@H](c2cccs2)C(C(=O)OC)=C1C
CCCCC1=CC2=CC(=O)C(C)(OC(=O)CC)C(=O)C2=CN1CCc1c[nH]c2ccccc12 (stereo not given)
CCN1C(=O)N[C@@H](c2cccc(F)c2)C(C(C)=O)=C1C
CC#CCN1c2ccccc2[C@]23C[C@@H](C(=O)OC)N(C(=O)c4ccco4)C2=NC(C(=O)OC)=C(C(=O)OC)[C@H]13
COC(=O)[C@@H]1[C@@H](C)N(CCc2cc(OC)c(OC)c(OC)c2)C(=O)N[C@H]1c1ccccc1
COC(=O)CCC(=O)OC1(C)C(=O)C=C2C=C(C3CC3)N(c3ccccc3)C=C2C1=O (stereo not given)
CCCNC(=O)N1C2=NC(C(=O)OC)=C(C(=O)OC)[C@@H]3Nc4ccccc4[C@]23C[C@H]1C(=O)OC
CC(=O)C1=C(C)N(Cc2ccccc2)C(=O)N[C@H]1c1ccco1
COC/C=C/C1=CC2=CC(=O)C(C)(OC(=O)c3cnc4ccccc4n3)C(=O)C2=CN1Cc1ccc2c(c1)OCO2 (stereo not given)
COc1cccc([C@@H]2Oc3ccc(Br)cc3[C@H](O)[C@@H]2O)c1
COC(=O)c1ccccc1S(=O)(=O)N1CCc2nc(COc3ccccc3)c3c(c2C1)CO[C@@H](C)C3
CCOC(=O)OC[C@H]1O[C@H](c2ccccc2)C=C[C@H]1OC(=O)OCC
O=C(NS(=O)(=O)c1ccc(F)cc1)O[C@@H]1C(=O)c2cc(Br)ccc2O[C@H]1c1ccc2c(c1)OCO2
C=CCN1c2ccccc2[C@]23C[C@@H](C(=O)OC)N(S(=O)(=O)c4cccs4)C2=NC(C(=O)OC)=C(C(=O)OC)[C@H]13
CC1(C)O[C@@H]2[C@@H](O1)C(c1ccccc1)(c1ccccc1)OP(=O)(O)OC2(c1ccccc1)c1ccccc1
CCOC(=O)[C@@]1([C@@H](NC(=O)OC)c2cccc(F)c2)CCCC1=O
CCOC(=O)CN1C(=O)N[C@@H](c2cccc(C(F)(F)F)c2)[C@H](C(=O)OC)[C@H]1C
CC=Cc1cc2ccccc2c2c(C(=O)OC)c(C(=O)OC)c(C(=O)OC)n12
CCCCC1=CC2=CC(=O)C(C)(OC(=O)CC)C(=O)C2=CN1c1ccccc1 (stereo not given)
COC/C=C/C1=CC2=CC(=O)C(C)(OC(=O)c3cnc4ccccc4n3)C(=O)C2=CN1CCOC (stereo not given)
COC(=O)[C@@]1(C=C2c3ccc(F)cc3[C@@H](OC)[C@@H]2C)[C@@H]2CC=C[C@@H]21
COC(=O)[C@H]1[C@@H](C)N(Cc2ccccc2)C(=O)N[C@H]1c1cccc(C(F)(F)F)c1
COC(=O)C1=C(C(=O)OC)[C@@H]2N(Cc3ccccc3)c3ccccc3[C@@]23C[C@@H](C(=O)OC)N(C(=O)COCc2ccccc2)C3=N1
CC#CCN1c2ccccc2[C@]23C[C@@H](C(=O)OC)N(C(=O)c4ccc(Br)cc4)C2=NC(C(=O)OC)=C(C(=O)OC)[C@H]13
CCCCc1nc2c(c3c1C[C@H](C)OC3)CN(S(=O)(=O)c1ccc3c(c1)OCCN3C)CC2
COC(=O)[C@H]1[C@H](CCc2ccccc2)NC(=O)N(Cc2ccccc2)[C@@H]1C
CCOC(=O)CN1C(=O)N[C@@H](c2ccccc2)[C@@H](C(=O)OC)[C@H]1C
COC/C=C/C1=CC2=CC(=O)C(C)(OC(=O)c3cnc4ccccc4n3)C(=O)C2=CN1Cc1ccco1 (stereo not given)
